Test [1] concerns the target human Retinoid X Receptor beta (RXRb), RXRB (gene 6257) (UniProt P28702). The test is described as follows: ATG_RXRb_TRANS: Attagene TRANS-FACTORIAL HepG2 Assay for human Retinoid X Receptor beta (RXRb) (AID 2283013; active = hit-call score of the fitted dose curve at least 0.9, where 1 is the maximum). The procedure, abridged:
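Readout is reporter transcript induction after 24 h dosing. It is measured by RT-PCR of total RNA followed by fluorescent capillary electrophoresis. HepG2 liver cells carry transfected multiple reporter units driven by an exogenous RXRb-Gal4 fusion; activity is relative to DMSO.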

The target of test [2] is human Thyroid Receptor alpha (THRa1), THRA (gene 7067) (UniProt P10827). The test can be described thus: ATG_THRa1_TRANS: Attagene TRANS-FACTORIAL HepG2 Assay for human Thyroid Receptor alpha (THRa1) (AID 2283014; active = hit-call score of the fitted dose curve at least 0.9, where 1 is the maximum). The procedure, abridged: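 Measured here is mRNA from a GAL4-UAS reporter in transfected HepG2 cells carrying a Gal4-fused receptor, 24 h post-dose. DMSO served as negative control and baseline.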
human Thyroid Receptor alpha (THRa1), THRA (gene 7067), sequence (P10827 whole entry, looked up, the tested form may be a part): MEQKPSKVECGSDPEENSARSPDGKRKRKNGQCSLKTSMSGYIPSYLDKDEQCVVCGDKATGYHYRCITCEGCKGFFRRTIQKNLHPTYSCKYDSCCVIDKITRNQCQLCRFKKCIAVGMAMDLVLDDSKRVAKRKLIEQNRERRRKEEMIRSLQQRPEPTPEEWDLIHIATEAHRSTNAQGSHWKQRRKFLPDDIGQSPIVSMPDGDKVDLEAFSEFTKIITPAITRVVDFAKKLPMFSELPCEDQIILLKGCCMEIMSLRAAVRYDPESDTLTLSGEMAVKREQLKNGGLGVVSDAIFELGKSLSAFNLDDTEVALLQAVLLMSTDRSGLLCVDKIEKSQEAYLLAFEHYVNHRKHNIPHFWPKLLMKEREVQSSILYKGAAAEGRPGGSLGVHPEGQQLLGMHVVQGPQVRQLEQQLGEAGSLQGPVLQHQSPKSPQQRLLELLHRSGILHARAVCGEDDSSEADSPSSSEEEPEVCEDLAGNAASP

Read-out in test [3]: E-selectin (Homo sapiens) (UniProt P16581)
The test is described as follows: BSK_3C_Eselectin: BioMAP Diversity Plus: 3C Assay for Eselectin Biomarker Activity (AID 2283015).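 As to outcome: cell surface E-selectin protein quantified by ELISA 24 h after dosing.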 The following applies: primary human endothelial cells (HUVEC); actives raise or lower the signal. The procedure, abridged: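 Endpoint derived by bidirectional fitting against DMSO vehicle; signal is ELISA-detected E-selectin from primary HUVEC at 24 h post-dosing, with parallel SRB staining (0.1% SRB, 560 nm) flagging cytotoxicity.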

Read-out in test [4]: Interleukin-1 alpha (IL1a), IL1A (gene 3552)
The test can be described thus: BSK_BE3C_IL1a: BioMAP Diversity Plus: BE3C Assay for Interleukin-1 alpha (IL1a) Biomarker Activity (AID 2283016). The conditions noted are these: primary human bronchial epithelial cells; actives raise or lower the signal. The method, boiled down: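 IL-1a measured by ELISA after 24 h treatment of human primary bronchial epithelial cells, with gain or loss of signal fitted versus DMSO. Parallel cultures stained with SRB gauge overt cytotoxicity.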

Read-out in test [5]: Monocyte Chemoattractant Protein-1 (MCP1), CCL2 (gene 6347)
The test can be described thus: BSK_3C_MCP1: BioMAP Diversity Plus: 3C Assay for Monocyte Chemoattractant Protein-1 (MCP1) Biomarker Activity (AID 2283017). The conditions noted are these: primary human endothelial cells (HUVEC); actives raise or lower the signal. The method, boiled down: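 Using human vascular primary endothelium, researchers measured MCP-1 by ELISA 24 h after treatment, with DMSO serving as negative control for bidirectional fitting.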

Read-out in test [6]: Monocyte Chemoattractant Protein-1 (MCP1), CCL2 (gene 6347)
The test is described as follows: BSK_4H_MCP1: BioMAP Diversity Plus: 4H Assay for Monocyte Chemoattractant Protein-1 (MCP1) Biomarker Activity (AID 2283018). The conditions noted are these: primary human endothelial cells (HUVEC); actives raise or lower the signal. The method, boiled down: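 ELISA of MCP-1 (CCL2) 24 h after chemical dosing of HUVEC in the BioMAP 4H system. Gain or loss versus DMSO fitted; parallel SRB staining (560 nm) tracked overt cytotoxicity.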

Read-out in test [7]: Human Leukocyte Antigen - DR isotype (HLADR), HLA-DRA (gene 3122)
The test is described as follows: BSK_3C_HLADR: BioMAP Diversity Plus: 3C Assay for Human Leukocyte Antigen - DR isotype (HLADR) Biomarker Activity (AID 2283019). The conditions noted are these: primary human endothelial cells (HUVEC); actives raise or lower the signal. The procedure, abridged: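 Compound added to primary HUVEC cultures, 24 h incubation, then HLA-DR determined by ELISA; endpoint derived by bidirectional fitting relative to DMSO negative control.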

Read-out in test [8]: Interleukin-8 (IL8), CXCL8 (gene 3576)
The test can be described thus: BSK_3C_IL8: BioMAP Diversity Plus: 3C Assay for Interleukin-8 (IL8) Biomarker Activity (AID 2283020). The conditions noted are these: primary human endothelial cells (HUVEC); actives raise or lower the signal. The procedure, abridged: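 IL-8 was measured by ELISA in HUVEC cultures 24 h after chemical dosing, with gain or loss of signal fitted relative to DMSO. Parallel SRB total-protein staining tracked overt cytotoxicity.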

Read-out in test [9]: Monokine induced gamma interferon (MIG), CXCL9 (gene 4283)
The test is described as follows: BSK_3C_MIG: BioMAP Diversity Plus: 3C Assay for Monokine induced gamma interferon (MIG) Biomarker Activity (AID 2283021).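 As to AC50: MIG protein level measured by immunoassay in the treated endothelial cultures.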 The conditions noted are these: primary human endothelial cells (HUVEC); actives raise or lower the signal. The procedure, abridged: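 ELISA measurement of MIG in human umbilical vein endothelial cells 24 h after treatment. Cytotoxicity tracked by SRB staining in parallel cultures; gain or loss of signal fitted relative to DMSO.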

A short description of test [10]: BSK_3C_SRB: Viability Assessment in the BioMAP Diversity Plus: 3C Assay (AID 2283023).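 Also: cells read 24 h after compound dosing; fitted both ways against DMSO so a hit may be signal rise or drop.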 The following applies: primary human endothelial cells (HUVEC). The procedure, abridged: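 Overt cytotoxicity is gauged in parallel confluent HUVEC cultures by SRB total-protein staining at the time of biomarker measurement, 24 h after dosing. Gain or loss of signal is fitted versus DMSO.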

Read-out in test [11]: Matrix Metallopeptidase 1 (MMP1), MMP1 (gene 4312)
The test is described as follows: BSK_BE3C_MMP1: BioMAP Diversity Plus: BE3C Assay for Matrix Metallopeptidase 1 (MMP1) Biomarker Activity (AID 2283024). The conditions noted are these: primary human bronchial epithelial cells; actives raise or lower the signal. The procedure, abridged:
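ELISA measurement of MMP-1 after 24 h compound exposure of primary human bronchial epithelial cells. Changes in either direction fitted relative to DMSO; parallel SRB staining checked overt cytotoxicity.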

Test [12] in a line: BSK_3C_Vis: BioMAP Diversity Plus: 3C Assay for Morphology Visualization (AID 2283025).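 Also: fitted both ways so gain or loss versus DMSO counts.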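 As to AC50: light microscopy image of cell morphology used as background control.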 The following applies: primary human endothelial cells (HUVEC). The procedure, abridged: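 Light-microscopy visualization of HUVEC cultures at 24 h post-treatment, with DMSO as baseline for bidirectional fitting.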
Read-out in test [13]: Pselectin, SELP (gene 6403)
The test is described as follows: BSK_4H_Pselectin: BioMAP Diversity Plus: 4H Assay for Pselectin Biomarker Activity (AID 2283026). The conditions noted are these: primary human endothelial cells (HUVEC); actives raise or lower the signal. The method, boiled down: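 ELISA of surface P-selectin on HUVEC, 24 h after dosing, with parallel SRB staining (0.1% after 10% TCA fixation, 560 nm) for overt cytotoxicity. Activity fitted in both directions relative to DMSO.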

Test [14] is described as follows: BSK_4H_SRB: Viability Assessment in the BioMAP Diversity Plus: 4H Assay (AID 2283027).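 Also: cells exposed to compound for 24 h before staining.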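 As to AC50: curves fitted both ways versus DMSO so AC50 may be loss or gain.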 The conditions noted are these: primary human endothelial cells (HUVEC). The method, boiled down:
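HUVEC, 24 h post-dose; 10% TCA fix, 0.1% SRB stain, A560 nm. Total protein = overt cytotoxicity, parallel to biomarker read. Bidirectional fit vs DMSO baseline.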

Test [15] is described as follows: BSK_BE3C_SRB: Viability Assessment in the BioMAP Diversity Plus: BE3C Assay (AID 2283028).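 As to AC50: fitted both ways so AC50 may mark signal gain or loss versus DMSO.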 The following applies: primary human bronchial epithelial cells. The method, boiled down:
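SRB total-protein staining (0.1%, after TCA fixation) of chemically dosed human bronchial epithelial primary cells at 24 h; DMSO serves as the negative control for bidirectional curve fitting.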

Read-out in test [16]: Urokinase-type plasminogen activator receptor (uPAR), PLAUR (gene 5329)
The test can be described thus: BSK_4H_uPAR: BioMAP Diversity Plus: 4H Assay for Urokinase-type plasminogen activator receptor (uPAR) Biomarker Activity (AID 2283030). The conditions noted are these: primary human endothelial cells (HUVEC); actives raise or lower the signal. The procedure, abridged: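 Endpoint derived via bidirectional curve fitting against DMSO baseline; readout was ELISA detection of uPAR on umbilical vein endothelial cells at 24 h post-treatment, with SRB-stained parallel cultures assessing cytotoxicity.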

Read-out in test [17]: Vascular endothelial growth factor receptor 2 (Homo sapiens) (UniProt P35968)
The test is described as follows: BSK_4H_VEGFRII: BioMAP Diversity Plus: 4H Assay for Vascular endothelial growth factor receptor 2 (VEGFR2) Biomarker Activity (AID 2283031).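 As to AC50: cell-surface VEGFR2 protein level quantified by ELISA.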 The following applies: primary human endothelial cells (HUVEC); actives raise or lower the signal. The method, boiled down: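 In this multiplexed HUVEC system, biomarker ELISA was performed after 24 h chemical exposure. Parallel SRB staining (TCA fixation, 560 nm) tracked cytotoxicity; DMSO served as baseline.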

Read-out in test [18]: Human Leukocyte Antigen - DR isotype (HLADR), HLA-DRA (gene 3122)
The test is described as follows: BSK_BE3C_HLADR: BioMAP Diversity Plus: BE3C Assay for Human Leukocyte Antigen - DR isotype (HLADR) Biomarker Activity (AID 2283032). The conditions noted are these: primary human bronchial epithelial cells; actives raise or lower the signal. The procedure, abridged: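 Cell-surface HLA-DR ELISA readout at 24 h after dosing in the BE3C primary human lung bronchial epithelial system; gain or loss of signal against DMSO, with parallel sulforhodamine B staining of total protein for overt cytotoxicity.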

Test [19] concerns the target human Vitamin D Receptor (VDR), VDR (gene 7421) (UniProt P11473). The test is described as follows: ATG_VDR_TRANS: Attagene TRANS-FACTORIAL HepG2 Assay for human Vitamin D Receptor (VDR) (AID 2283022; active = hit-call score of the fitted dose curve at least 0.9, where 1 is the maximum). The method, boiled down: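 Multiplexed TRANS reporter in HepG2; 24 h treatment; reporter mRNA by RT-PCR plus capillary electrophoresis; upregulation scored relative to DMSO.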

Read-out in test [20]: Thrombomodulin, THBD (gene 7056)
The test can be described thus: BSK_3C_Thrombomodulin: BioMAP Diversity Plus: 3C Assay for Thrombomodulin Biomarker Activity (AID 2283029). The following applies: primary human endothelial cells (HUVEC); actives raise or lower the signal. The procedure, abridged:
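ELISA measurement of thrombomodulin on HUVEC surface 24 h after chemical dosing; activity fitted in both directions relative to DMSO vehicle.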

The structures appear in SMILES notation. Inconclusive results are not listed. Calls of active or inactive are those of the source. The calls were made as follows, unless noted: active = hit-call score of the fitted dose curve at least 0.9, where 1 is the maximum; inactive = score below 0.9.

E-selectin (Homo sapiens), sequence (P16581 whole entry, looked up): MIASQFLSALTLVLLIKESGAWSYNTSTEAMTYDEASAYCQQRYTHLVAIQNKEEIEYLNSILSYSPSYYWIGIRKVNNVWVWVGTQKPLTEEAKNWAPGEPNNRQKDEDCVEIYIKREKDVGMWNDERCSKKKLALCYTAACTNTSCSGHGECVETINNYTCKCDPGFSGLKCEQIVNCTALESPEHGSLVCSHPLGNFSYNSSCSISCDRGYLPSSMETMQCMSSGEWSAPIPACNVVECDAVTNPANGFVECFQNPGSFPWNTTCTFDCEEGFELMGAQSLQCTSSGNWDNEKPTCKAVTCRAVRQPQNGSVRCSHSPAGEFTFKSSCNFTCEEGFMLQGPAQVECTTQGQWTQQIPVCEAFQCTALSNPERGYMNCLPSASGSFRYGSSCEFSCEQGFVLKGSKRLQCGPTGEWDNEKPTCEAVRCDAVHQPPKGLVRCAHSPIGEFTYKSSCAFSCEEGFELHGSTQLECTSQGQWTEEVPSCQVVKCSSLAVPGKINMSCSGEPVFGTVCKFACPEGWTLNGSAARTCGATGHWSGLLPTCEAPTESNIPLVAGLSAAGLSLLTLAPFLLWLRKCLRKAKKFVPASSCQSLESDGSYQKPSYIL
human Vitamin D Receptor (VDR), VDR (gene 7421), sequence (P11473 whole entry, looked up): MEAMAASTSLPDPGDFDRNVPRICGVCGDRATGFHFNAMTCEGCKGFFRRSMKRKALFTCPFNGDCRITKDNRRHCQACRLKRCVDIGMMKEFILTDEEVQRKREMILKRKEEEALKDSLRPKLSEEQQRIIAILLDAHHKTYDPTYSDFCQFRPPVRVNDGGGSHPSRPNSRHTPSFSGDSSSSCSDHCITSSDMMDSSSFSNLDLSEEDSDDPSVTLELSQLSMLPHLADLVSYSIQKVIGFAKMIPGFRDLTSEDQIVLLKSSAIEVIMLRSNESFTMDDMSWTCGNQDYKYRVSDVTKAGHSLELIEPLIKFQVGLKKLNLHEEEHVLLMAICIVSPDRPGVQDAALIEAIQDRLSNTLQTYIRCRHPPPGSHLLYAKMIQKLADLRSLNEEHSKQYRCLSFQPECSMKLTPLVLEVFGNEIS
human Retinoid X Receptor beta (RXRb), RXRB (gene 6257), sequence (P28702 whole entry, looked up, the tested form may be a part): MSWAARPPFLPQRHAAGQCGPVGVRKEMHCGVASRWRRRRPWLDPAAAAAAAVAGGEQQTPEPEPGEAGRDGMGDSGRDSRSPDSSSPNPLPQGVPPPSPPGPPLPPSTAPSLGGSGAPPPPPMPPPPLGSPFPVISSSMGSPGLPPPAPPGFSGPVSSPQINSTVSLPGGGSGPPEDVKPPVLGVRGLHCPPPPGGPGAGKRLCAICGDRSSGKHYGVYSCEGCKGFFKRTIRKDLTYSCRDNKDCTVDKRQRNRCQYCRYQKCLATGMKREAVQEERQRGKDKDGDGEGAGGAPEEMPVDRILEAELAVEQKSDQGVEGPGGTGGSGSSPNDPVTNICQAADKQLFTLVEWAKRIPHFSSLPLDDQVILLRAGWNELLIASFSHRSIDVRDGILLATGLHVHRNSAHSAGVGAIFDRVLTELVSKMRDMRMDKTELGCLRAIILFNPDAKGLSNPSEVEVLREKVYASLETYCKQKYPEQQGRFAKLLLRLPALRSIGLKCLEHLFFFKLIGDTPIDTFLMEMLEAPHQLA

For `CCOP(=S)(OCC)SCSP(=S)(OCC)OCC`, the AC50 (usually the midpoint of the concentration-response curve, whichever way the signal moves) in test [1] was 12.4 µM (active). The call in test [2], in test [3], in test [4], in test [5], in test [6] and in test [7] was inactive. Also, the outcome in [8], in test [9], in test [10], in test [11], in test [12] and in [13] was inactive. The result in test [14], in [15], in test [16], in test [17] and in test [18] was inactive.

In the case of `CC(C)c1cccc(C(C)C)c1O`, the AC50 in test [1] was 50.6 µM (active). The compound was called inactive in test [2] and in test [19].

Turning to `O=C(CCl)CCl`, the compound was called inactive in test [1], in [2] and in [19].

In the case of `Oc1ccc(-c2ccccc2)cc1`, the compound was called inactive in [1], in [2], in test [3], in test [4], in [5] and in test [6]. In addition, the result in test [7], in test [8], in test [9], in test [19], in test [10] and in test [11] was inactive. The outcome in test [12], in test [13], in test [14], in [15], in test [16] and in test [17] was inactive. Also, the result in test [18] was inactive.

Consider `COS(=O)(=O)c1ccc(C)cc1`, for which the result in test [1], in test [2] and in [19] was inactive.

Turning to `CCC(C)c1cccc(C(C)CC)c1O` (stereo not given), the AC50 in test [1] was 26.3 µM (active). Also, the outcome in [2] and in [19] was inactive.

Turning to `ClC(Cl)=C(Cl)C(Cl)=C(Cl)Cl`, the compound was classed as inactive in test [1], in test [2] and in test [20]. The AC50 in test [3] is 14.5 µM (active); in test [4], 36.7 µM (active); in [5] it was 31.4 µM (active); in test [6], 31.6 µM (active); in test [7] it was 29.8 µM (active); in [8], 32.4 µM (active). Also, the AC50 in test [9] is 36.5 µM (active); in test [10], 34.4 µM (active); in test [11], 20 µM (active); in test [12], 37.5 µM (active); in [13] it was 33.6 µM (active); in test [14], 34.2 µM (active). Further, the concentration at half-maximal activity (AC50) was 31.2 µM (active) in [15], 32.2 µM (active) in test [16], 31.1 µM (active) in [17] and 26.9 µM (active) in [18].

On to `COP(=S)(OC)Oc1cc(Cl)c(Cl)cc1Cl`, for which the AC50 in test [1] was 68.2 µM (active); in test [7] it was 27.4 µM (active); in test [11], 20 µM (active); in test [13], 20 µM (active); in test [14] it was 20 µM (active). Besides, the call in test [2], in test [3], in test [4], in test [5], in [6] and in test [8] was inactive. For the same compound, the outcome in test [9], in test [10], in [12], in [15], in test [20] and in test [16] was inactive. The result in test [17] and in test [18] was inactive.

For `Nc1cccc2ccccc12`, the result in test [1], in [2], in test [3], in test [4], in test [5] and in test [6] was inactive. The result in [7], in [8], in test [9], in [10], in test [11] and in test [12] was inactive. For the same compound, the result in test [13], in test [14], in test [15], in test [20], in test [16] and in [18] was inactive.

The record behind these values is PubChem BioAssay (EPA / NIEHS).
